Compounds with a hit are over-represented: about 7.6% of the library has one in this group of screens.
KCNH2 3.1 inh – inhibitors of human KCNH2 3.1 potassium channel isoform; U2OS KCNH2 3.1, thallium flux FluxOr; stronger effect = lower value; activity change, % (tested at about 1.8 µM); 340,000 compounds, 0.95% hits; AID 720553;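 active means maximum activity change below -70%; inconclusive means maximum activity change from -70% to -50%; inactive means maximum activity change above -50%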;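 further: thallium influx rate constant from kinetic fluorescence after stimulation buffer; on the % scale 0 is the no-effect control and ±100 the full control effect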
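Normalized rate constant (relative to positive and negative DMSO controls) derived from a 2 min kinetic fluorescence read after stimulation; U2OS cells expressing the 3.1 isoform via virus at 1.77 x 10^8 /mL.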
KB-3-1 tox – kills parental KB-3-1 adenocarcinoma cells | KB-3-1 viability, CellTiter-Glo ATP luminescence, 72 h | Potency, µM (series often up to 46.1 µM), most hits filed as cytotoxic | 400,000 compounds, 1.4% hits; further: potency means the concentration at half of the fitted maximal effect; on the % scale 0 is the no-effect control and ±100 the full control effect; nearly all actives have a fitted effect of over 60% in size
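Multi-concentration cytotoxicity screen in KB-3-1 cells grown in DMEM lacking phenol red with 10% FBS. After 72 h at 37 °C with compound, ATP-dependent luminescence was recorded.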
KB-V1 cytotox – KB-V1 MDR subline cytotoxicity; KB-V1 MDR cells viability, CellTiter-Glo, 72 h; Potency, µM (top dose mostly 46.1 µM), hits mostly cytotoxic; 400,000 compounds, 3.4% hits; AID 1347076; further: potency means the concentration at half of the fitted maximal effect; on the % scale 0 is the no-effect control and ±100 the full control effect; nearly all actives have a fitted effect of over 60% in size
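Luminescent ATP read-out (CellTiter-Glo, 10 min) measures survival of drug-selected KB-V1 MDR cells after 72 h, 37 degrees C compound exposure. Medium: phenol-red-free DMEM, 10% FBS. Values from fitted concentration-response curves.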
SW480 rereplic – DNA re-replication induction in SW480 cells; SW480 DNA re-replication, Hoechst DNA content imaging, 48 h; Potency, µM (titrated, usually from 46.1 µM), for inactives: top-dose re-replication activation, most hits filed as activators; 340,000 compounds, 1.8% hits; further: potency means the concentration at half of the fitted maximal effect; % of control where 0% means no effect; nearly all actives have a fitted effect of over 55% in size
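Per well, 250 cells were exposed to pinned compound for 48 hr. Nuclear DNA was visualised with Hoechst (40 min, 37 C) and total object intensity recorded by fluorescence scanning.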
hERG WT inh – inhibitors of human wildtype KCNH2 potassium channel; 340,000 compounds, 0.37% hits; activity change, % at 1.84 µM; U2OS, BacMam KCNH2, thallium flux FluxOr; stronger effect = lower value; Q12809;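 active means maximum activity change below -70%; inconclusive means maximum activity change between -70% and -50%; inactive means maximum activity change above -50%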; further: on the % scale 0 is the no-effect control and ±100 the full control effect
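U2OS cells transduced with wild-type KCNH2 virus are loaded with FluxOr dye for 45 min, and thallium flux is measured in kinetic reads before and after stimulation buffer. Rate constants are normalized to DMSO controls.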
MCF10A rerep – induces DNA re-replication in MCF 10a normal breast cells. MCF 10A DNA re-replication, Hoechst nuclear intensity, 48 h. 350,000 compounds, 2.9% hits. Potency, µM (doses to about 46.1 µM), inactives show at the top dose activity, positive = re-replication, actives largely listed as activators. AID 624296; further: potency means the concentration at half of the fitted maximal effect; % of control where 0% means no effect; nearly all actives have a fitted effect of over 50% in size
* hit, by the source's call; i = inactive; ? = inconclusive; · = no result shown; [ ] = dose if it differs, or a comment. Unless noted, the call rests on the fitted dose curve; in most records, active means well fitted curve in the direction sought with a large enough effect; inconclusive means small, poorly fitted or top-dose-only effect, or another doubt; inactive means no such curve, though single readings can be large; an effect the other way counts as inactive or inconclusive.

SMILES	KCNH2 3.1 inh	KB-3-1 tox	KB-V1 cytotox	SW480 rereplic	hERG WT inh	MCF10A rerep
CCOC(=O)[C@]12CCCC=C1N(Cc1ccc(Cl)cc1Cl)C(=O)[C@H](CC(=O)NCc1ccc(OC)c(OC)c1)C2	·	?	18µM*	·	·	·
CCn1c2c(c(=N)c3ccccc31)CCC2	14	?	i	-9%	4	11%
COc1ccc(-c2ccnc(-c3ccncc3)n2)cc1	2	?	i	21µM*	0	17%
COc1ccc(C)cc1S(=O)(=O)NCCC1=CCCCC1	2	i	i	-2%	-257*	-1%
CN(C)CCNC(=O)C(=O)Nc1ccc2c(c1)N(S(=O)(=O)c1cccs1)CCC2	12	6.5µM*	?	18µM*	-6	?
COc1cc2c(cc1OC)C1(CCCC1)CNC2C (stereo not drawn)	-12	i	i	21%	-20	?
CCN1CSC(=S)N(Cc2ccc(OC)cc2)C1	0	?	?	?	-3	?
COc1cc(C)ccc1S(=O)(=O)NC(=O)C1(C)CCN1C(=O)c1ccc(C2CCCCC2)cc1 (stereo not drawn)	·	i	i	·	·	·
CC(=O)c1sc(NC(=O)C=C(C)C)nc1C	-12	i	i	4%	3	11%
CCCCn1c(SCc2ccc(C(=O)OC)o2)nc2cc(S(N)(=O)=O)ccc21	-26	18µM*	?	0%	4	-3%
CNC(=O)c1cc2c(=O)n3cc(C)ccc3nc2n(C(C)C)c1=N	-45	i	i	?	41	7.1µM*
COc1ccc(/C=C2/C=Cc3ccccc32)cc1	·	i	i	·	·	·
COc1c(C(=O)Nc2ccc(CN3CCOCC3)cc2)cc2ccccc2c1Br	·	i	?	?	38	?
CCOC(=O)[C@@H](C)N(C(=O)OC(C)(C)C)S(=O)(=O)N(Cc1ccccc1)[C@@H](C(=O)OC)C(C)C	·	i	i	·	·	·
CCn1cnc2c(cnn2-c2ccccc2)c1=O	-5	?	10µM*	4%	-10	8%
CCOC(=O)N1CCN(S(=O)(=O)c2ccc3c(c2)SCC(=O)N3)CC1	14	i	i	12%	-1	13%
O=C1NC[C@@H](CCCCN2CCN(CCc3ccccc3)C(=O)C2=O)N(CCC2CCCCC2)C1=O	·	i	i	·	·	·
CCCc1nc2ccccc2c(=O)n1NC(=O)c1c(O)c2ccccc2n(C)c1=O	-5	15µM*	5.8µM*	8%	0	15%
O=C1CCn2nc(-c3ccc(Cl)cc3)cc2N1	-3	1.8µM*	?	-7%	-8	-5%
CC1(C)CC[C@]2(C(=O)O)CC[C@]3(CO)C(=CCC4[C@@]5(C)C[C@H](O)[C@H](O)[C@@](C)(C(=O)O)C5CC[C@]43C)[C@@H]2C1 (stereo partly drawn)	-4	i	i	-2%[9.22 µM]	9	5%
C#Cc1ccc(CN2CCC(Oc3ccc(C(=O)NCc4ccccn4)cc3)CC2)cc1	-7	·	·	-2%	18	?
CCc1ccc(/C=N\n2cnnc2)cc1	-3	i	?	1%	-3	0%
COc1ccc(CCNC(=O)c2ccc(CN3CCC(Cc4ccccc4)CC3)cc2)cc1	-14	i	9.2µM*	-11%	-24	10%
Cc1ccc2c(c1)N(C(=O)CCC(=O)NCCCN1CCC(Cc3ccccc3)CC1)CCO2	-116*	i	i	?	3	1%
COc1cccc(C2/C(=C(\O)c3ccc4c(c3)OCCO4)C(=O)C(=O)N2CCCN2CCOCC2)c1OC (stereo not drawn)	1	i	i	-3%	-14	2%
SMILES	KCNH2 3.1 inh	KB-3-1 tox	KB-V1 cytotox	SW480 rereplic	hERG WT inh	MCF10A rerep
CCOC(=O)c1[nH]c2ccccc2c1NC(=O)c1ccccc1OCC	·	1.6µM*	?	·	·	·
O=c1c2ccc(Cl)cc2nc2n1CC/C2=C\c1cccc(O)c1	-3	?	?	?	-6	?
COc1ccc(/C=C2/Sc3ccc(C(=O)NCCCN4CCOCC4)cc3NC2=O)cc1OC	-7	?	i	21µM*	-4	18µM*
NC(=O)C(F)(F)C12OC3C4C5CC(C6C5C3C61)C42 (stereo not drawn)	-5	i	i	?	36	21µM*
O=C(CCCCl)Oc1ccc2cc(-c3ccc4ccccc4n3)c(=O)oc2c1	-7	i	i	2.1µM*	-10	6.5µM*
CN(Cc1ccc(Br)s1)C(=O)CNC(=O)c1ccc2c(c1)OCO2	-18	i	21µM*	-8%	-16	-1%
NS(=O)(=O)c1ccc(NC(=O)c2ccc(S(=O)(=O)N3CCc4ccccc43)cc2)cc1	-11	i	?	1%	-1	9%
Cn1c(-c2ccc(C=O)s2)nc2c3ccccc3c3ccccc3c21	-22	?	?	?	-10	10µM*
O=C(C[N+]1(CCO)CCOCC1)c1cccs1	·	i	i	·	·	·
Nc1nc(N2CCN(C(=O)c3ccco3)CC2)nc2ccc(Br)cc12	-89*	?	21µM*	-82%	·	?
CCc1ccc(C=O)cc1	·	i	i	·	·	·
COCCCNC(=S)NNC(=O)Cn1nc(C)c(Br)c1C	4	i	i	-4%	-11	1%
CN(C)c1ccc(C(=C2c3ccccc3-c3ccccc32)c2ccc(N(C)C)cc2)cc1	·	i	i	·	·	·
Cc1[nH]c2ccccc2c1/C=N/NC(N)=S	22	i	i	2%	1	3%
Cc1ccccc1C(=O)Nc1nnc(CC(=O)N/N=C/c2cn(Cc3ccccc3)c3ccccc23)s1	-3	?	i	21µM*	8	6.5µM*
O=C(CCc1ccc(S(=O)(=O)N2CCOCC2)cc1)N1CCc2ccccc2C1	-3	i	?	-2%	-16	1%
O=C(COC(=O)c1cccc(S(=O)(=O)N2CCCCC2)c1)NC1CCCCC1	1	i	i	1%	18	-6%
COc1ccc(NC(=O)C2(C)CCN2Cc2cccc(OC)c2OC)cc1OC (stereo not drawn)	·	?	8.2µM*	·	·	·
